Source: the supplement of paper PMC8726507
Values without a mark were called inactive.

What follows are compounds tested on Plasmodium falciparum NF54-HGL (transmission to Anopheles stephensi) (assay: percentage of barcode signal found in uninfected mosquitoes (transmission-blocking activity); higher = stronger blocking of transmission to mosquito, active = 80 or more). Settings: 10 µM; gametocyte preincubation time 24 h; readout time post-feed 8 days.
Protocol: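 The mixture was fed to Anopheles stephensi in 96-well plates as blood meals tagged with DNA-barcoded Asaia bacteria. Eight days later, mosquitoes were classed infected or uninfected by luminescence (mean + 5 SD of unfed controls). Barcodes were quantified by Luminex MagPlex-TAG in the pooled uninfected and infected Asaia cultures, background-corrected, and the score is % of barcode signal in uninfected mosquitoes = 100*Iu/(Iu+Ii).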
In the case of Cc1nnc(NCc2cccc(Cl)c2)c2ccccc12, the “percentage of barcode signal found in uninfected mosquitoes” value (from here on “percentage of barcode signal found”) is reported as 34.2%.
COc1ccc(C2(C(=O)Nc3ccc(Br)cc3)CCCC2)cc1 was tested, and the “percentage of barcode signal found” value was 15.2%.
Cc1ccc2c(c1C)NC(=O)C21NN=C(c2ccccc2)S1 (centres undefined) was tested, and the “percentage of barcode signal found” value was 77%.
N#Cc1ccc(-c2cnc(N)c(-c3ccc(C(N)=O)cc3)n2)cc1 was tested, and the “percentage of barcode signal found” value was 69.6%.
With FC(F)(F)c1nnc2ccc(Cl)nn12 the “percentage of barcode signal found” value was 20.5%.
With COc1ccccc1OCCCCn1c(C2CC2)nc2ccccc21 the “percentage of barcode signal found” value was 48.5%.
For COc1ccccc1C(C)NCC(=O)Nc1cc(C(F)(F)F)ccc1Cl (centres undefined), the “percentage of barcode signal found” value was 11.8%.
With CC(C)N=c1cc2n(-c3ccc(Cl)cc3)c3ccccc3nc-2cc1Nc1ccc(Cl)cc1 the “percentage of barcode signal found” value was 99.3% (active).
For COC(=O)C1=C(C)NC(C)=C(C(=O)OC(C)C)C1c1cccc2nonc12 (centres undefined), the “percentage of barcode signal found” value was 57.4%.
With CC(=O)NC[C@@H]1CN(c2ccc(N3CCOCC3)c(F)c2)C(=O)O1 the “percentage of barcode signal found” value was 4.01%.
In the case of CCc1cc(=O)n(C)c(SC(C)C(=O)Nc2ccc(F)cc2)n1 (centres undefined), the “percentage of barcode signal found” value is reported as 48.5%.
O=C(Nc1cccnc1)c1c(O)c2cccc3c2n(c1=O)CC3 was tested, and the “percentage of barcode signal found” value was 20.2%.
CCC(Sc1nc2ccccc2o1)C(=O)Nc1nccs1 (centres undefined) was tested, and the “percentage of barcode signal found” value was -4.79%.
With CC1CS(=O)(=O)CCN1/N=C/c1ccc([N+](=O)[O-])o1 (centres undefined) the “percentage of barcode signal found” value was 91.3% (active).
With CCCNC(=O)N1CCC2(CC1)CC(=O)c1cc(C)ccc1O2 the “percentage of barcode signal found” value was 11.9%.
With COc1ccc(-c2cc(NC(=O)c3ccc(F)cc3Cl)ccc2OC)cc1 the “percentage of barcode signal found” value was -1.77%.
For O=C(c1cc2ccccc2o1)N1CCN(Cc2ccc3c(c2)OCO3)CC1, the “percentage of barcode signal found” value was 0.553%.
With CCN(CC)CCCCCCNc1cc(OC)cc2c(C)ccnc12 the “percentage of barcode signal found” value was 55.8%.
OCCc1ccc(Nc2nccc(-c3nnc4ccccn34)n2)cc1 was tested, and the “percentage of barcode signal found” value was 77%.
